SMILES strings stand for the structures. Results filed as inconclusive are left out. Active and inactive are the calls of the source. The call rests on the fitted dose curve; in most records, active means well fitted inhibition curve with a large enough effect; inconclusive means small, poorly fitted or top-dose-only effect; inactive means no such curve, though single readings can be large or run the other way.
Potency means the concentration at half of the fitted maximal effect.

The nature of this assay: InCell qHTS Assay for Inhibitors of the mTORC1 Signaling Pathway in MEF (Tsc2-/-, p53-/-) Cells: Hit Validation.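 Further: phospho-S6 Ser235/236 signal normalized to propidium iodide cell count per well; nearly all actives have a fitted effect of over 75% in size.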 The note with it: phospho-rpS6 immunofluorescence, 24 h; activity change, negative = inhibition: at 38.3 µM (top of the series). (qHTS replaces the single test concentration by a dilution series.)
On to `Cc1cc(Cl)ccc1NC(=O)CN1C(=O)C(=O)c2ccccc21`, for which the activity change, negative = inhibition is -16%.

Consider `COc1ccc(CCCc2nnc(SCC(=O)Nc3ccc(OC)cc3)o2)cc1`, for which the activity change, negative = inhibition was -100%.

As for `COc1ccc(CCN2C(=O)c3[nH]nc(-c4ccccc4O)c3C2c2cccc(OC)c2)cc1` (stereo unspecified), the activity change, negative = inhibition is -28.2%.

In the case of `COc1ccc(CCNC(=O)CCCn2nc(C)c3sc4ccccc4c3c2=O)cc1OC`, the activity change, negative = inhibition is -100%.

On to `Cc1cccc(NC(=O)c2sc3nc4c(cc3c2N)CCCCCC4)c1C`, for which the activity change, negative = inhibition was -11%.

On to `COc1ccc(S(=O)(=O)Nc2ccc3oc4c(c3c2)CCCC4)cc1`, for which the activity change, negative = inhibition was -100%.

In the case of `CCS(=O)(=O)c1ncc(Cl)c(C(=O)Nc2ccccc2)n1`, the Potency is 2610 nM (active).

Turning to `COc1ccccc1-c1noc(CSc2nc3ccc(C)cc3[nH]2)n1`, the activity change, negative = inhibition was -100%.

For the compound `Cc1ccccc1Oc1nc2ccccn2c(=O)c1/C=C(\C#N)c1nc2ccccc2[nH]1`, the activity change, negative = inhibition was -100%.

In the case of `COc1ccc(CCNC(=O)C(C)n2nc(C)c3sc4ccccc4c3c2=O)c(OC)c1` (stereo unspecified), the activity change, negative = inhibition was -100%.

On to `Cc1ccc(-n2ncc(C(=O)NCCCN3CCc4ccccc4C3)c2C2CCN(C(=O)OC(C)(C)C)CC2)c(C)c1`, for which the activity change, negative = inhibition was -100%.

As for `O=C(CCCn1c(=O)c2ccccc2n(Cc2cccc(Cl)c2)c1=O)NCCc1ccc(Cl)cc1`, the activity change, negative = inhibition was -100%.

`CCOc1ccc(C(=O)NCCc2sc(-c3ccc(C)cc3)nc2C)cc1`: the activity change, negative = inhibition was -100%.

`Cn1nnnc1SCCCNCc1cc(Cl)ccc1OCc1ccc(F)cc1`: the activity change, negative = inhibition was -100%.

Regarding `CN(C)c1ccc(-c2nc3ccccn3c2Nc2ccc3c(c2)OCCO3)cc1`, the activity change, negative = inhibition is -100%.

As to `Cc1nc2ccc(S(=O)(=O)CCC(=O)Nc3ccc(Cl)cc3)cc2s1`, the activity change, negative = inhibition was -100%.
